# Among all 1,000 compounds or so, about 270 (27%) were called active. These entries were drawn from the full list. Unmarked numbers belong to inactive results. No stated cut-off is given here; in the data, active means inhibition above about 14%; inactive means the rest.
# Target: Methyl-CpG-binding domain protein 2 (Homo sapiens) (UniProt Q9UBB5)
# Assay: inhibitors of MBD2 binding to methylated DNA, confirmation, biochemical, TR-FRET, DNA-binding domain, human (AID 720531)
# Conditions: TR-FRET MBD2-DBD binding to methylated oligonucleotide; at 4.4 µM; active compounds read high
# Sequence of Methyl-CpG-binding domain protein 2 (Homo sapiens) (Q9UBB5 whole entry, looked up, the tested form may be a part): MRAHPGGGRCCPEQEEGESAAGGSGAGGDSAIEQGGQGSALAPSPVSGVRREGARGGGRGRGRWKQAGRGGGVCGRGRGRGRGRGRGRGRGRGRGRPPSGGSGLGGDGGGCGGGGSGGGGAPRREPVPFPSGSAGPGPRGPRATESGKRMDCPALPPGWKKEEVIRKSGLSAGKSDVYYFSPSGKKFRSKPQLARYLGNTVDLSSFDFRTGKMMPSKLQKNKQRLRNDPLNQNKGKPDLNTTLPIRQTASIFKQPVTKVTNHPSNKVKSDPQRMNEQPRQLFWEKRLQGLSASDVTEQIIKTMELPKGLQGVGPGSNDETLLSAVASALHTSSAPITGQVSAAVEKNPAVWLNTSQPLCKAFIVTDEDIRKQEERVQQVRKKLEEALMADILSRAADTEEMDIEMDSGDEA
row,SMILES,inhibition
1,Cc1cc(/C=C2/C(=O)NC(=O)N(Cc3ccco3)C2=O)c(C)n1-c1ccc(C(=O)O)cc1,3.26%
2,O=C1NC(=O)N(Cc2ccco2)C(=O)/C1=C\c1ccc(-c2ccc(F)cc2)o1,4.49%
3,COc1ccc(N2C(=O)/C(=C/c3ccco3)C(=O)NC2=S)cc1,88.4% (active)
